This note sets out measurements from PubChem BioAssay AID463173 (ICCB-Longwood Screening Facility, Harvard Medical School, 2010).

Screen size: about 52,000 compounds; about 4,300 (8.3%) were called active. The list comes from a sample in which actives are over-represented; it also holds similar structures and randomly drawn compounds. Values without a mark were called inactive. No stated cut-off is given here; in the data, active means survival mostly below about 52% (no sharp cut-off); inactive means mostly above about 56%.

In the test the test system is DeltatarO mutant. The test is described as follows: growth inhibition of S. aureus wild type versus tarO mutant, primary screen, teichoic acid synthesis inhibitors, RN4220, OD600 (AID 463173). As to conditions: OD600, 18 h, stronger effect = lower value, screened at 18.75 µg/mL (by protocol).
With `Cc1cccc(NC(=O)c2oc3ccc(S(=O)(=O)N4CCCCC4)cc3c2C)c1C`, the survival is 71%.
For `CC(=O)c1ccc(NC(=O)/C=C/c2ccc(C)o2)cc1` the value was 48%.
With `CC(=O)N(Cc1cccnc1)Cc1cc2cc3c(cc2[nH]c1=O)OCCO3`, the survival is 84%.
For `Cn1c(=O)c2c(nc(CN3CCN(c4ccccc4F)CC3)n2Cc2ccccc2F)n(C)c1=O` the value was 92%; for `COc1ccc(-c2[nH]c3c(c2-c2c(-n4cccc4)n(C)c(=O)[nH]c2=O)c(=O)[nH]c(=O)n3C)cc1F`, 63%.
On to `Cc1ccc2c(CN3CCN(C(=O)c4ccc(Br)cc4)CC3)cc(=O)oc2c1`, for which the survival was 51%.
For `Cc1ccc2nc(NC(=O)CSc3cc(C)[nH]c(=O)n3)sc2c1` the value was 79%; for `COC(=O)c1ccccc1NC(=O)Nc1cccc(OCc2cc(=O)n3cccc(C)c3n2)c1`, 134%.
`COc1cc(CNC(=O)c2ccc3c(c2)N(C)C(=O)C2CCCCN32)cc(OC)c1OC` (stereo not drawn): the survival is 69%.
For `COc1cccc(CNC(=O)c2nnn(CC(=O)Nc3cc(Cl)ccc3C)c2N)c1` the value was 25% (active).
For `CC(C)NC(=O)Nc1ccc2c(c1)N(C)C(=O)c1ccccc1S2` the value was 117%.
Consider `O=C(Nc1onc2c1CCCC2)c1ccc(Cl)cc1`, for which the survival was 77%.
For `CCOC(=O)c1c(NC(=O)COc2ccccc2F)sc2c1CCCC2` the value was 67%; for `COc1ccc(CCNC(=O)CSc2cn(CCNC(=O)c3ccccc3F)c3ccccc23)cc1OC`, 137%; for `COc1ccc(CCNC(=O)c2cc(S(=O)(=O)N3CCCC(C)C3)cn2C)cc1OC` (stereo not drawn), 47% (active).
On to `O=C(N=Nc1c(O)[nH]c2ccccc12)C1CC1c1ccccc1` (stereo not drawn), for which the survival is 35% (active).
Take `Cc1nc(-c2ccc(C)c(N3CCN(C(=O)Nc4ccc(Br)cc4)CC3)c2)no1`: the survival is 17% (active).
For `CC(=O)c1cccc(NC(=O)c2sc3nc4c(cc3c2N)CCCC4)c1` the value was 60%; for `CCc1ccc(NC(=O)c2cc(=O)c3ccc(C)c(C)c3o2)cc1`, 91%.
For `Cc1c(NC(=O)c2cc(-c3ccc(F)cc3)on2)c(=O)n(-c2ccccc2)n1C` the value was 72%.
For `CC(C)(C)C1CCc2c(sc3nc(-c4cc5cc(Cl)ccc5oc4=O)[nH]c(=O)c23)C1` (stereo not drawn), the survival is 83%.
For `Oc1c(C(c2ccc(F)cc2)N2CCN(Cc3ccccc3)CC2)sc2nc(-c3ccco3)nn12` (stereo not drawn) the value was 73%; for `CCc1ccc(-n2c(=O)c3c4c(sc3n(Cc3ccc(F)cc3)c2=O)CCCC4)cc1`, 42%.
As to `COc1cc(C2c3c(-c4c(C)cc(C)cc4O)n[nH]c3C(=O)N2CCCOC(C)C)cc(OC)c1OC` (stereo not drawn), the survival was 86%.
Consider `Cc1cccc2nc(-c3cccc(NS(=O)(=O)c4ccccc4)c3)cn12`, for which the survival was 35% (active).
In the case of `Cc1cccc(CC(=O)NCCc2csc(-c3ccc(C(F)(F)F)cc3)n2)c1`, the survival is 101%.
With `Cc1ccc2[nH]c(=O)c3cc(C(=O)NCCCN4CCC(C)CC4)sc3c2c1`, the survival was 85%.
`COc1ccc(-n2nc3c(N4CCC(C(=O)NCCc5ccccc5)CC4)nnc(C)c3c2C)cc1`: the survival is 85%.
The value for `Cc1ccc(Cl)cc1NC(=O)Cn1c(=O)n(CCC(=O)NCc2ccc3c(c2)OCO3)c(=O)c2sccc21` was 79% (active).
For `COc1ccccc1-c1noc(-c2ccc(N3CCN(C)CC3)c([N+](=O)[O-])c2)n1` the value was 113%.
Take `Cc1cc(NC(=O)CSc2nc(-c3ccccc3C)nc3c2c(=O)n(C)c(=O)n3C)no1`: the survival was 67%.
For `COc1ccc(CCCc2nnc(SCC(=O)Nc3cc(F)ccc3C)o2)cc1` the value was 64%.
`CCOc1ccc(-c2cc3nc(C4CCN(C(=O)OC(C)(C)C)CC4)c(C(=O)Nc4cccc(Cl)c4C)cn3n2)cc1`: the survival was 81%.
The value for `Cc1ccc(-c2nc3ccccc3o2)cc1NC(=O)Cc1ccc(Cl)cc1` was 73%; that for `O=S(=O)(c1ccccc1)c1nc(-c2ccccc2F)oc1N1CCOCC1` was 71%.
For `CCOC(=O)Cc1ccc(NC(=O)N(Cc2ccc(OC)cc2)C2CCN(C(C)=O)CC2)cc1` the value was 88%; for `C=Cc1ccc(Cn2c(C(=O)O)c(CNCCc3ccccc3)c3ccc(C)cc32)cc1`, 92%; for `O=C(NCCn1cc(SCc2ccccc2Cl)c2ccccc21)c1cccs1`, 57%.
The value for `CSc1cccc(Nc2cc(C(=O)NCCCN(Cc3ccccc3)C(C)C)c3ccccc3n2)c1` was 88%; that for `Cc1nn(S(=O)(=O)c2ccccc2)c(C)c1S(=O)(=O)N1CCC(C)CC1` was 72%; that for `Cc1ccc(NS(=O)(=O)c2c(C)nc3sc(C)cn3c2=O)c(C)c1` was 83%.
With `COc1cccc(-n2cc(C(=O)Nc3ccccc3C(N)=O)c3ccccc3c2=O)c1`, the survival is 67%.
Take `Cc1oc(-c2ccccc2)nc1Cn1c(=O)cc(-c2ccccc2)c2c(C)nn(C)c21`: the survival is 92%.
The value for `COc1ccc(CNC(=O)Cn2ncc3c([nH]c4ccccc43)c2=O)cc1` was 91%.
Turning to `CCOC(=O)c1ccc(NC(=O)CSc2nc3ccccc3c(=O)n2CCC(=O)NC2CCCCC2)cc1`, the survival is 91%.
As for `COc1ccc(CCNc2nc3c(c(=O)n(C)c(=O)n3C)n2Cc2ccccc2Cl)cc1OC`, the survival is 75%.
Turning to `CCCSc1nc2sc3c(c2c(=O)n1-c1ccccc1)CCC(C)C3` (stereo not drawn), the survival is 2% (active).
For `CCOc1ccc(NC(=O)c2c(NC(=O)Cc3ccccc3)sc3c2CCC(C)C3)cc1` (stereo not drawn) the value was 46%; for `Cn1c(=O)c2c(-c3ccccc3Br)n(Cc3ccccc3)cc2n(C)c1=O`, 88%.
For the compound `Nc1n[nH]c2c1C1(CCCC1)Cc1ccccc1-2`, the survival is 100%.
With `CC(C)(Oc1ccc(Br)cc1)C(=O)Nc1cc(-c2nc3ccccc3[nH]2)ccc1Cl`, the survival is 76%.
Turning to `COc1ccc(C2c3cccn3CCN2S(=O)(=O)c2ccc([N+](=O)[O-])cc2)cc1` (stereo not drawn), the survival was 69%.
Regarding `CCc1cccc(NC(=O)C2CCCN(S(=O)(=O)c3cccs3)C2)c1` (stereo not drawn), the survival is 80%.
For `Cc1ccccc1-c1nn2c(=O)cc(CN3CCN(C(=O)c4ccc(C(C)(C)C)cc4)CC3)nc2s1` the value was 97%.
For `CCCNC(=O)c1cnc2c(-c3ccc(OCC)c(OCC)c3)c(C)nn2c1-c1ccccc1` the value was 92%; for `O=C(CSc1nnc(-c2ccccc2)o1)N1CCCc2ccccc21`, 80%; for `CCCc1nc2ccccc2n1CC(O)COc1ccc(C(=O)OC)cc1` (stereo not drawn), 64%.
The value for `CCN(CC)Cc1c(NC(=O)c2ccc(OC)cc2)sc2c1CCCC2` was 71%; that for `COc1cccc(C(=O)Nc2ccc(C(=O)OCc3cc(=O)n4nc(C5CC5)sc4n3)cc2)c1` was 79%; that for `O=C(c1cccs1)N(Cc1nc2sc3c(c2c(=O)[nH]1)CCCC3)C1CCCC1` was 45% (active).
For `COc1ccc(C(CC(=O)Nc2cc(OC)c(OC)c(OC)c2)N2Cc3ccccc3C2=O)cc1` (stereo not drawn), the survival is 57%.
Consider `COc1ccc(-c2cc(C(F)(F)F)nc(SCC(=O)N3CCC(C)CC3)n2)cc1`, for which the survival is 56%.
On to `CCCCNC(=O)CCn1c(=O)c2cccn2c2ccc(F)cc21`, for which the survival is 41% (active).
As for `Brc1ccc(-c2nc3ccccn3c2Nc2ccc3c(c2)OCCO3)o1`, the survival was 85%.
Regarding `O=C(Nc1ccccc1F)c1nc(S(=O)(=O)Cc2ccccc2F)ncc1Cl`, the survival was -4% (active).
For `CC1=C(c2ccc(C)c(C)c2)S(=O)(=O)N=C1N1CCC(C(=O)N2CCC(C)CC2)CC1`, the survival is 72%.
For `Cc1ccc(CN2C(=O)c3ccccc3Sc3ccc(C(=O)NC4CCCCC4)cc32)cc1` the value was 100%; for `Cc1cccc(CNC(=O)c2ccc(C)c(-n3c(C)nc4cccnc43)c2)c1`, 67%.
As for `COC(C(=O)Nc1ccc2c(c1)OCCO2)c1ccccc1` (stereo not drawn), the survival is 87%.
The value for `COc1ccc(CNC(=O)c2ccc(NC(=O)N3CCSc4ncccc43)cc2)cc1` was 84%; that for `COc1ccc(-c2csc3nc(-c4ccc(F)cc4)oc(=O)c23)cc1OC` was 48% (active); that for `Cc1cc(N2CCOCC2)cc(C)[n+]1[O-]` was 90%.
For `Cc1cccc(CC(=O)N2CC(=O)Nc3ccc(Br)cc3C2c2ccc(F)cc2)c1` (stereo not drawn) the value was 43% (active).
For `CCC1CN(C(=O)N2CCC(C(=O)NCCCc3ccccc3)CC2)c2ccccc2O1` (stereo not drawn) the value was 69%.
Consider `COC(=O)c1cc2oc3ccccc3c2n1CC(=O)Nc1ccc(OC)c(OC)c1`, for which the survival was 79%.
The value for `COc1cccc(C(=O)n2nc(-c3cccnc3)nc2NCc2ccc(F)cc2)c1` was 71%; that for `O=C(Nc1ccc(C(F)(F)F)cc1)c1cc(S(=O)(=O)NC2CCCCC2)ccc1F` was 92%; that for `CCCN(C(=O)CCc1nc(-c2ccc(OC)cc2)no1)c1ccccc1F` was 3% (active).
The value for `COc1ccc(OC)c(-c2cc(C(=O)Nc3cccc(Cl)c3C)no2)c1` was 2% (active); that for `COc1ccc(S(=O)(=O)N(C(=O)c2ccncc2)c2ccc3oc(C)c(C(C)=O)c3c2)cc1` was 152%.
Take `COc1ccc(NC(=O)C2Cc3ccccc3N2C(=O)c2ccccc2)c(OC)c1` (stereo not drawn): the survival is 80%.
The value for `Cc1nn(-c2cc(N3CCOCC3)ccc2N)c(=O)c2ccccc12` was 76%.
For `Cc1c(C(=O)Nc2ccc(F)cc2)oc2ccc(S(=O)(=O)N3CCCCCC3)cc12` the value was 99%.
For `COc1ccc2oc(=O)c(-c3nc(-c4cccs4)no3)cc2c1` the value was 73%.
As to `CCCCCNC(=O)C1CCC(Cn2c(=O)c3sccc3n(CC)c2=O)CC1` (stereo not drawn), the survival is 49%.
The value for `CCOc1ccc(CNC(=O)C2CCCN(c3nn4cc(-c5ccc(OC)cc5)nc4s3)C2)cc1` (stereo not drawn) was 99%; that for `CCCSc1ncc(Cl)c(C(=O)Nc2c(C(=O)Nc3ccc(C)cc3)oc3ccccc23)n1` was 62%.
For `CC1CCN(S(=O)(=O)c2ccc3c(c2)CCN3)CC1` the value was 102%; for `Cc1ccc2[nH]c(=O)c3cc(C(=O)NCCc4ccc(Cl)cc4)sc3c2c1`, 74%; for `Cc1ccc(NC(=O)CN2CCCN(Cc3cc(C)ccc3C)S2(=O)=O)c(Cl)c1`, 81%.
`CCOC(=O)c1ccc(N2C(=O)c3n[nH]c(-c4ccco4)c3C2c2cccc(O)c2)cc1` (stereo not drawn): the survival is -8% (active).
Regarding `Cc1cc(Br)ccc1NC(=O)C(Cc1ccccc1)NS(=O)(=O)c1ccc(Br)s1` (stereo not drawn), the survival is 114%.
In the case of `Cc1ccc(Nc2c(-c3cc(Br)ccc3F)nc3cc(C)ccn23)cc1`, the survival was 32% (active).
